What all share (conditions): mRNA level, 48 h; actives raise or lower the signal
Read-out in experiment [1]: Hypoxia-inducible factor 1-alpha (Homo sapiens) (UniProt Q16665)
Briefly: LTEA_HepaRG_HIF1A: Life Technologies and Expression Analysis (LTEA) Assay for Hypoxia-inducible factor 1 (HIF1A) Trancription factor using HepaRG (AID 2283503). The method, boiled down:
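HepaRG, 48 h exposure, 8-pt half-log series from 100 uM, 0.5% DMSO vehicle, duplicates. Readout: HIF1A transcript by qRT-PCR (Fluidigm array), housekeeping-normalised. Bidirectional curve fit vs DMSO baseline.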

Read-out in experiment [2]: 3-Hydroxy-3-Methylglutaryl-CoA Synthase 2 (HMGCS2), HMGCS2 (gene 3158)
Briefly: LTEA_HepaRG_HMGCS2: Life Technologies and Expression Analysis (LTEA) Assay for 3-Hydroxy-3-Methylglutaryl-CoA Synthase 2 (HMGCS2) using HepaRG (AID 2283504). The method in brief:
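qRT-PCR read-out of HMGCS2 transcript, normalised to three housekeeping genes, in HepaRG cells after 48 h chemical exposure. Eight-point curves from 100 uM, half-log dilutions, 0.5% DMSO vehicle; gain or loss fitted relative to DMSO baseline.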

Read-out in another experiment: HGF (gene 3082)
In words: LTEA_HepaRG_HGF: Life Technologies and Expression Analysis (LTEA) Assay for Hepatocyte Growth Facto (HGF) using HepaRG (AID 2283505). The method, boiled down:
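HepaRG, 48 h dosing, 8-pt half-log series from 100 uM in 0.5% DMSO, duplicates. Readout: TaqMan qRT-PCR of HGF mRNA, housekeeping-normalized; bidirectional curve fit vs DMSO baseline.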

Read-out in experiment [3]: Insulin Like Growth Factor 1 (IGF1), IGF1 (gene 3479)
Briefly: LTEA_HepaRG_IGF1: Life Technologies and Expression Analysis (LTEA) Assay for Insulin Like Growth Factor 1 (IGF1) using HepaRG (AID 2283506). The method in brief:
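Using human HepaRG liver cells, IGF1 transcript induction or suppression is measured 48 h after dosing across eight concentrations capped at 100 uM. Values derive from bidirectional concentration-response fitting with DMSO as baseline.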

Read-out in experiment [4]: Intercellular Adhesion Molecule 1 (ICAM1), ICAM1 (gene 3383)
Briefly: LTEA_HepaRG_ICAM1: Life Technologies and Expression Analysis (LTEA) Assay for Intercellular Adhesion Molecule 1 (ICAM1) using HepaRG (AID 2283507). The method, boiled down: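 HepaRG, 48 h exposure, 8-pt half-log series from 100 uM, 0.5% DMSO vehicle, duplicates. Readout: TaqMan qRT-PCR mRNA, housekeeping-normalized (ACTB/GAPDH/POLR2A). Bidirectional curve fit vs DMSO baseline.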

Read-out in experiment [5]: Insulin-like growth factor-binding protein 1 (IGFBP1), IGFBP1 (gene 3484)
Briefly: LTEA_HepaRG_IGFBP1: Life Technologies and Expression Analysis (LTEA) Assay for Insulin-like growth factor-binding protein 1 (IGFBP1) using HepaRG (AID 2283508). The method, boiled down:
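qRT-PCR mRNA read-out (TaqMan, Fluidigm array), normalised to three housekeeping genes; HepaRG cells, 48 h exposure, 8-pt half-log series from 100 uM, 0.5% DMSO vehicle; bidirectional curve fit vs DMSO baseline.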

Read-out in experiment [6]: Interleukin 6 (IL6), IL6 (gene 3569)
Briefly: LTEA_HepaRG_IL6: Life Technologies and Expression Analysis (LTEA) Assay for Interleukin 6 (IL6) using HepaRG (AID 2283509). The method, boiled down:
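HepaRG cells exposed in duplicate for 48 h to eight half-log concentrations, top 100 uM, in 0.5% DMSO serum-free induction medium. mRNA measured by qRT-PCR, normalized to ACTB, GAPDH and POLR2A. Bidirectional fit versus DMSO.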

Read-out in experiment [7]: Interleukin 6 Receptor (IL6R), IL6R (gene 3570)
Briefly: LTEA_HepaRG_IL6R: Life Technologies and Expression Analysis (LTEA) Assay for Interleukin 6 Receptor (IL6R) using HepaRG (AID 2283510).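 On AC50: differentiated human HepaRG liver cells in serum-free induction medium.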 The method in brief:
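Concentration-response in human liver HepaRG cells: eight concentrations from 100 uM downward by half-logs, 48 h exposure, 0.5% DMSO vehicle. IL6R mRNA change measured by qRT-PCR and fitted in both directions relative to vehicle.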

Read-out in experiment [8]: Potassium channel subfamily K member 1 (KCNK1), KCNK1 (gene 3775)
In words: LTEA_HepaRG_KCNK1: Life Technologies and Expression Analysis (LTEA) Assay for Potassium channel subfamily K member 1 (KCNK1) using HepaRG (AID 2283511). The method in brief: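 Differentiated HepaRG cells, 48 h exposure in serum-free induction medium with 0.5% DMSO; 8 concentrations, half-log from 100 uM, duplicate. KCNK1 mRNA by qRT-PCR, normalized to ACTB, GAPDH, POLR2A; bidirectional fit vs DMSO.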

Read-out in experiment [9]: Keratin 19 (KRT19), KRT19 (gene 3880)
Briefly: LTEA_HepaRG_KRT19: Life Technologies and Expression Analysis (LTEA) Assay for Keratin 19 (KRT19) using HepaRG (AID 2283512). The method in brief: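 HepaRG, 48 h chemical exposure, 8-pt half-log CRC from 100 uM, 0.5% DMSO vehicle, duplicates. Readout: TaqMan qRT-PCR of KRT19 mRNA, housekeeping-normalized (ACTB/GAPDH/POLR2A). Bidirectional fit vs DMSO baseline.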

15 molecules from PubChem BioAssay (EPA / NIEHS) can be followed below.

Activity calls are given as the source filed them. How the source made its calls: active means hit-call score of the fitted dose curve at least 0.9, where 1 is the maximum; inactive means score below 0.9.

Hypoxia-inducible factor 1-alpha (Homo sapiens), sequence (Q16665 whole entry, looked up): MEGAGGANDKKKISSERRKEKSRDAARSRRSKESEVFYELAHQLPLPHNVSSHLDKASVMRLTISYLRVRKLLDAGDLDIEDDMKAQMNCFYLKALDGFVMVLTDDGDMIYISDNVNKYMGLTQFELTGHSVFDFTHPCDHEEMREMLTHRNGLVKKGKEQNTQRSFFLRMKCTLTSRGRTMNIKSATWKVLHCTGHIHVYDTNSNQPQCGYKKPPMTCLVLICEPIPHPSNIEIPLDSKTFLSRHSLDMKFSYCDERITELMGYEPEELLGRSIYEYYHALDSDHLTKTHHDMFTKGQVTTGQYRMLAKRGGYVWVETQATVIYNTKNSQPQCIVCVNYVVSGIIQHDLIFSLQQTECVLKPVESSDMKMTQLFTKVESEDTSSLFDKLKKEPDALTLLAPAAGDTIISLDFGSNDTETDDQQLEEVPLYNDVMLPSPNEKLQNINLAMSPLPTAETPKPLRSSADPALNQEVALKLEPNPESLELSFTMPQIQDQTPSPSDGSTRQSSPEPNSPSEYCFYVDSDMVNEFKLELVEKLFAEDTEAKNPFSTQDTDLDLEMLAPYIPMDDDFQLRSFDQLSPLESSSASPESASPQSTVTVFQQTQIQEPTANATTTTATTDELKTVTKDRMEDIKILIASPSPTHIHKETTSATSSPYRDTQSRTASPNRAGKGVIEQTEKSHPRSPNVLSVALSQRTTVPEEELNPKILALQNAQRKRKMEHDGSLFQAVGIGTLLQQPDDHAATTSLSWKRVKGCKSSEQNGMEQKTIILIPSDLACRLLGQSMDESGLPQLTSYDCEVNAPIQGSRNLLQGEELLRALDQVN

As to `ClCCOCCCl`, the molecule was called inactive (in experiment [1]; in experiment [2]; with HGF (gene 3082); in experiment [3]; in experiment [4]; in experiment [5]). Besides, the molecule was called inactive in experiment [6], in [7], in experiment [8] and in experiment [9].
Consider `CC(C)(OOC(C)(C)c1ccccc1)c1ccccc1`, for which the result (in experiment [1]; in experiment [2]; with HGF (gene 3082); in experiment [3]; in experiment [4]; in [6]) was inactive. For the same molecule, the outcome in [7], in experiment [8] and in [9] was inactive.
What is called AC50 is the concentration at which the activity in the assay is half-maximal. Take `O=[N+]([O-])c1ccc(Oc2ccc(Cl)cc2Cl)cc1`: the outcome (in experiment [1]; in [2]; in the experiment with HGF (gene 3082); in experiment [4]; in experiment [6]; in [7]) was inactive. The molecule was called inactive in [8]. Further, the concentration at half-maximal activity (AC50) is 50 µM (active) in [3] and 41.1 µM (active) in experiment [9].
For the molecule `Cc1ccc(N=C=O)cc1N=C=O`, the molecule was called inactive (in [1]; in the experiment with HGF (gene 3082); in [3]; in [7]; in experiment [8]). For the same molecule, the half-maximal activity concentration (AC50) in experiment [2] was 68.7 µM (active); in experiment [4], 24 µM (active); in [6] it was 73.5 µM (active); in experiment [9], 23.9 µM (active).
As for `CC(C)(C)C(O)(CCc1ccc(Cl)cc1)Cn1cncn1` (centres undefined), the outcome in experiment [1], in experiment [6], in [7], in experiment [8] and in experiment [9] was inactive. In addition, the AC50 in experiment [2] was 72.3 µM (active); in the experiment with HGF (gene 3082), 79.1 µM (active); in experiment [3], 50 µM (active); in [4], 50 µM (active).
Consider `CC(C)(O)c1cnn2c(-c3ccc(F)c(-c4c(F)cccc4C#N)c3)cnc2n1`, for which the result (in experiment [1]; with HGF (gene 3082); in experiment [4]; in [6]; in experiment [7]; in [8]) was inactive. Further, the call in [9] was inactive. Moreover, the AC50 in experiment [2] was 13.1 µM (active); in experiment [3], 1.35 µM (active).
`CCCCCCCCCCCCCN1CC(C)OC(C)C1` (centres undefined): the outcome (in experiment [1]; in experiment [2]; with HGF (gene 3082); in experiment [3]; in [4]; in experiment [6]) was inactive. The outcome in experiment [7], in [8] and in experiment [9] was inactive.
As for `O=C(O)C1C2CCC(O2)C1C(=O)O` (centres undefined), the AC50 in [2] is 72.6 µM (active); in experiment [3], 73.6 µM (active); in [6], 16.5 µM (active); in [7] it was 26.4 µM (active); in [9], 50 µM (active). For the same molecule, the molecule was classed as inactive (with HGF (gene 3082); in experiment [4]; in experiment [8]).
Consider `CCN(CC)N=O`, for which the result (in [1]; in experiment [2]; with HGF (gene 3082); in [3]; in experiment [4]; in experiment [6]) was inactive. Further, the result in experiment [7], in experiment [8] and in [9] was inactive.
Regarding `OCCCBr`, the molecule was called inactive (in experiment [1]; in experiment [2]; with HGF (gene 3082); in [3]; in experiment [4]; in experiment [6]). The outcome in experiment [7], in experiment [8] and in experiment [9] was inactive.
In the case of `Nc1ccc([N+](=O)[O-])cc1`, the molecule was called inactive (in experiment [1]; in experiment [2]; with HGF (gene 3082); in [3]; in experiment [4]; in experiment [6]). Also, the call in experiment [7], in experiment [8] and in experiment [9] was inactive.
As for `CN(C)[C@@H]1C(=O)C(C(N)=O)=C(O)[C@@]2(O)C(=O)C3=C(O)c4c(O)cccc4[C@@](C)(O)[C@H]3C[C@@H]12`, the molecule was classed as inactive (in [2]; in the experiment with HGF (gene 3082); in experiment [3]; in experiment [4]; in experiment [6]; in [7]). Moreover, the outcome in experiment [8] and in [9] was inactive.
Consider `CCCCCOC(=O)c1ccccc1C(=O)OCCCCC`, for which the outcome (in [1]; in experiment [2]; with HGF (gene 3082); in experiment [3]; in [4]; in experiment [6]) was inactive. Besides, the molecule was called inactive in experiment [7], in [8] and in experiment [9].
Turning to `c1ccc(N=Nc2ccccc2)cc1`, the outcome (in experiment [1]; in [2]; in the experiment with HGF (gene 3082); in [4]; in experiment [5]; in experiment [6]) was inactive. Besides, the outcome in experiment [7], in [8] and in experiment [9] was inactive.
For the molecule `c1ccc2c(c1)oc1ccccc12`, the result (in [1]; in experiment [2]; with HGF (gene 3082); in [3]; in [4]; in experiment [6]) was inactive. The result in experiment [7], in [8] and in [9] was inactive.
